Structures can show the parent of a compound that is named as a salt.
How the values were obtained:
Experiment in all cases: cell proliferation relative to vehicle (% of vehicle); higher = less growth inhibition
Settings in all cases: 72 h
[1] = tested on: U2932 TK216-resistant clone 2
In short: (§1)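 Parental U2932 cells (ABC-DLBCL) and two clones made resistant to an ETS-targeting agent by almost a year of repeated exposure were treated for 72 h with 348 targeted inhibitors at 500 nM or 50 nM. MTT was then applied for 4 h, the reaction was stopped with 25% SDS, and absorbance was measured on a Cytation 3. Values express proliferation as percent of proliferating cells compared with DMSO vehicle.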

[2] = tested on: U2932 TK216-resistant clone 3
In short: as §1

[3] = tested on: U2932 parental
In short: as §1

Row | Compound | cell proliferation ([1]; 50 nM) | cell proliferation ([1]; 500 nM) | cell proliferation ([2]; 50 nM) | cell proliferation ([2]; 500 nM) | cell proliferation ([3]; 50 nM) | cell proliferation ([3]; 500 nM)
1 | COC1=CC(c2cc3ccccc3[nH]2)=N/C1=C\c1[nH]c(C)cc1C [Obatoclax Mesylate (GX15-070)] | 94.8 | 1.6 | 102 | 8.59 | 75.2 | 2.95
2 | CO[C@H]1C[C@@H]2CC[C@@H](C)[C@@](O)(O2)C(=O)C(=O)N2CCCC[C@H]2C(=O)O[C@H]([C@H](C)C[C@@H]2CC[C@@H](O)[C@H](OC)C2)CC(=O)[C@H](C)/C=C(\C)[C@@H](O)[C@@H](OC)C(=O)[C@H](C)C[C@H](C)/C=C/C=C/C=C/1C [Rapamycin (Sirolimus)] | 62.4 | 62.1 | 60.3 | 59.4 | 58.2 | 58.9
3 | Cc1nc(N)sc1-c1ccnc(Nc2ccc(N3CCOCC3)cc2)n1 | 91.2 | 103 | 99.5 | 103 | 103 | 95.8
4 | COc1nc(OCc2cccc(-c3ccccc3)c2C)ccc1CNCCNC(C)=O [PD-1/PD-L1 inhibitor 2] | 95.9 | 89 | 94.4 | 82.7 | 104 | 91.5
5 | CCN(CC)CCNC(=O)c1ccc(N)cc1 [Procainamide HCl] |  |  |  |  | 93.9 | 95.9
6 | CO[C@H]1C[C@@H]2CC[C@@H](C)[C@@](O)(O2)C(=O)C(=O)N2CCCC[C@H]2C(=O)O[C@H]([C@H](C)C[C@@H]2CC[C@@H](OCCO)[C@H](OC)C2)CC(=O)[C@H](C)/C=C(\C)[C@@H](O)[C@@H](OC)C(=O)[C@H](C)C[C@H](C)/C=C/C=C/C=C/1C [Everolimus (RAD001)] | 65.8 | 65.5 | 64.2 | 66.5 | 55.5 | 59.1
7 | Nc1ccccc1NC(=O)c1ccc(CNC(=O)OCc2cccnc2)cc1 [Entinostat (MS-275)] | 104 | 74.8 | 88.2 | 66.7 | 93.2 | 66.2
8 | CO[C@@]12[C@H](COC(N)=O)C3=C(C(=O)C(C)=C(N)C3=O)N1C[C@@H]1N[C@@H]12 [Mitomycin C] | 94.8 | 13.8 | 96.6 | 26.4 | 91.3 | 35.8
9 | CCOc1ccc(Cc2cc([C@@H]3O[C@H](CO)[C@@H](O)[C@H](O)[C@H]3O)ccc2Cl)cc1 [Dapagliflozin] | 103 | 103 | 101 | 107 | 103 | 96.2
10 | CCc1c2c(nc3ccc(OC(=O)N4CCC(N5CCCCC5)CC4)cc13)-c1cc3c(c(=O)n1C2)COC(=O)[C@]3(O)CC [Irinotecan] |  |  |  |  | 94.3 | 50.5
11 | COc1cc([C@@H]2c3cc4c(cc3[C@@H](O[C@@H]3O[C@@H]5CO[C@@H](c6cccs6)O[C@H]5[C@H](O)[C@H]3O)[C@H]3COC(=O)[C@H]23)OCO4)cc(OC)c1O [Teniposide] | 59 | 8.54 | 83 | 19.8 | 67.7 | 16.8
12 | CCCCCCCCc1ccc(CCC(N)(CO)CO)cc1 [Fingolimod (FTY720) HCl] | 99.3 | 102 | 99.6 | 96.1 | 98.3 | 94.8
13 | C/C(=C\C(=O)Nc1ccccc1C(=O)O)c1ccc2ccccc2c1 | 82.5 | 98.2 | 109 | 100 | 97.4 | 102
14 | Cc1ccc2c(=O)c3cccc(CC(=O)O)c3oc2c1C [DMXAA (Vadimezan)] | 110 | 99.3 | 101 | 95.3 | 101 | 99.2
15 | Cn1cc(-c2ccc3c(c2)CCN3C(=O)Cc2cccc(C(F)(F)F)c2)c2c(N)ncnc21 | 105 | 102 | 108 | 121 | 101 | 105
16 | Cc1nc(NC(=O)N2CCC[C@H]2C(N)=O)sc1-c1ccnc(C(C)(C)C(F)(F)F)c1 | 98.4 | 78.7 | 96.2 | 85 | 97.7 | 91
17 | Cc1[nH]c(/C=C2\C(=O)Nc3ccc(S(=O)(=O)Cc4c(Cl)cccc4Cl)cc32)c(C)c1C(=O)N1CCC[C@@H]1CN1CCCC1 | 108 | 92.4 | 103 | 90.5 | 102 | 96.8
18 | CNC(=O)c1cc(Oc2ccc(NC(=O)Nc3ccc(Cl)c(C(F)(F)F)c3)c(F)c2)ccn1 [Regorafenib (BAY 73-4506)] | 103 | 116 | 105 | 107 | 105 | 105
19 | CCCCCCCCCCCCCCCCCCOP(=O)([O-])OC1CC[N+](C)(C)CC1 [Perifosine (KRX-0401)] | 98.7 | 93.4 | 113 | 110 | 96.7 | 102

Row | Compound | cell proliferation ([1]; 50 nM) | cell proliferation ([1]; 500 nM) | cell proliferation ([2]; 50 nM) | cell proliferation ([2]; 500 nM) | cell proliferation ([3]; 50 nM) | cell proliferation ([3]; 500 nM)
20 | CN1CCN(c2ccc3nc(-c4c(N)c5c(F)cccc5[nH]c4=O)[nH]c3c2)CC1 [Dovitinib (TKI-258, CHIR-258)] | 103 | 83.9 | 95.7 | 83.3 | 95.1 | 96.9
21 | CS(=O)(=O)CCNCc1ccc(-c2ccc3ncnc(Nc4ccc(OCc5cccc(F)c5)c(Cl)c4)c3c2)o1 | 101 | 85.9 | 94.2 | 84.4 | 96.6 | 97.3
22 | CC[C@@H]1C(=O)N(C)c2cnc(Nc3ccc(C(=O)NC4CCN(C)CC4)cc3OC)nc2N1C1CCCC1 | 13.1 | 21 | 16.2 | 23.3 | 14.8 | 20.4
23 | CN(C)CCOc1ccc(/C(=C(/CCCl)c2ccccc2)c2ccccc2)cc1 [Toremifene Citrate] | 102 | 84.4 | 101 | 75.1 | 101 | 88.8
24 | CCc1cncnc1N1CCN(Cc2nc3ccc(C(F)(F)F)cc3[nH]2)CC1 | 100 | 101 | 96 | 100 | 88.9 | 92
25 | COc1ccc(F)c(F)c1C(=O)c1cnc(NC2CCN(S(C)(=O)=O)CC2)nc1N | 92 | 53.5 | 89.4 | 66.7 | 90.5 | 63.3
26 | Nc1nc(F)nc2c1ncn2[C@@H]1O[C@H](COP(=O)(O)O)[C@@H](O)[C@@H]1O [Fludarabine Phosphate] | 98.2 | 110 | 103 | 104 | 102 | 93.7
27 | O=C(O)CC[C@H]1CC[C@@](c2cc(F)ccc2F)(S(=O)(=O)c2ccc(Cl)cc2)CC1 | 102 | 109 | 105 | 106 | 93.5 | 93.2
28 | O=C(O)CCNc1cc(N2CCc3ccccc3CC2)nc(-c2ccccn2)n1 | 103 | 100 | 105 | 102 | 99.3 | 99.8
29 | Cc1ccc(S(=O)(=O)/C=C/C#N)cc1 | 107 | 113 | 109 | 104 | 102 | 102
30 | C[S+]([O-])c1ccc(-c2nc(-c3ccc(F)cc3)c(-c3ccncc3)[nH]2)cc1 (stereo not given) | 109 | 101 | 93.4 | 94.4 | 106 | 101
31 | CC[C@@]1(O)C(=O)OCc2c1cc1n(c2=O)Cc2cc3c(CN(C)C)c(O)ccc3nc2-1 [Topotecan HCl] | 9.75 | 5 | 12.8 | 5.92 | 11.1 | 2.71
32 | CCS(=O)(=O)N1CC(CC#N)(n2cc(-c3ncnc4[nH]ccc34)cn2)C1 | 107 | 118 | 111 | 104 | 104 | 105
33 | C[C@]1(O)C[C@@H](c2nc(-c3ccc4ccc(-c5ccccc5)nc4c3)c3c(N)nccn32)C1 [OSI-906 (Linsitinib)] | 104 | 95.1 | 95.7 | 99.4 | 99.3 | 99.7
34 | CS(=O)(=O)N1CCN(Cc2cc3nc(-c4cccc5[nH]ncc45)nc(N4CCOCC4)c3s2)CC1 |  |  |  |  | 85.4 | 49.1
35 | NC(=O)c1ncn([C@@H]2O[C@H](CO)[C@@H](O)[C@H]2O)c1N [Acadesine] | 88.9 | 94.5 | 98.7 | 98.1 | 102 | 98.4
36 | Cc1cc([C@@H](C)Nc2ccccc2C(=O)O)c2nc(N3CCOCC3)cc(=O)n2c1 | 107 | 95 | 103 | 95.3 | 99.9 | 101
37 | O=c1cc(-c2cccc3c2Sc2ccccc2S3)oc(N2CCOCC2)c1 | 108 | 102 | 98.8 | 95.3 | 102 | 103

— the supplement of paper PMC13172266
